A selection: hits, their analogues and other compounds. The true share with any hit is near 10%.
Luciferase inh – blocks purified firefly luciferase enzyme activity; P08659; purified P. pyralis luciferase, luminescence, biochemical; Potency, µM (top dose mostly 115 µM), usual class: inhibitors; actives 2.5% (n = 76,000); AID 1347043; note: nearly all actives have a fitted effect of over 65% in size
Target sequence (P08659 whole entry, looked up): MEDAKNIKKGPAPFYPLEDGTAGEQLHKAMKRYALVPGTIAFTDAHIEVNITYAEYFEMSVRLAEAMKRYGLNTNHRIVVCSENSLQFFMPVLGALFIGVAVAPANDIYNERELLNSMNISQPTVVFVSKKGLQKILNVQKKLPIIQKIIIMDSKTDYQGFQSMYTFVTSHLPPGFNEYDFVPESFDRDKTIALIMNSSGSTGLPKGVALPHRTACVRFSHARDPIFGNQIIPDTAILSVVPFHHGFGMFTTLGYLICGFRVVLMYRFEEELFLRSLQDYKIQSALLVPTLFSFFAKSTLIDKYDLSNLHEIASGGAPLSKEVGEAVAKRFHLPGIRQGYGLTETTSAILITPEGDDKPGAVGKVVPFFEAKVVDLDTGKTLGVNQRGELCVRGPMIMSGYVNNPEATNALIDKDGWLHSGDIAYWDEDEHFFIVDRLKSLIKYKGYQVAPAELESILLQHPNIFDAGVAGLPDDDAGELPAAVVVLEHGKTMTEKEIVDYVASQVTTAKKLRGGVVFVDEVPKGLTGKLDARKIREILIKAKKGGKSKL
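Purified P. pyralis luciferase (10nM final) in 50mM Tris acetate pH 7.5, 10mM Mg acetate, 0.01% Tween-20, 0.05% BSA with 10uM D-luciferin and 10uM ATP. Compounds titrated qHTS. Luminescence imaged on CCD.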
3T3 cytotox – kills NIH 3T3 cells. NIH 3T3 viability, CellTiter-Glo ATP luminescence, 48-72 h. Potency, µM (doses to about 96.7 µM), for the others: at the highest dose activity change, negative = cytotoxicity, most hits filed as inhibitors. actives 4.3% (n = 94,000); note: nearly all actives have a fitted effect of over 55% in size
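Cells were seeded at 400 per well, treated with pin-transferred compound, and kept 48 or 72 hr at 37 °C before CellTiter-Glo addition and luminescence imaging of cellular ATP.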
HEK293 tox – cytotoxic compounds in HEK 293 cells; HEK 293 viability, ATP luminescence (CellTiter-Glo), 48-72 h; Potency, µM (doses to about 115 µM), without a hit: at the top dose activity change, negative = cytotoxicity, most hits filed as inhibitors; actives 6.6% (n = 94,000); AID 1345083; note: nearly all actives have a fitted effect of over 60% in size
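Cytotoxicity was scored by loss of ATP-coupled luminescence (CellTiter-Glo) in HEK 293 cells. Compound treatment ran 48 or 72 hr at 37 degree Celsius, 5% CO2, 95% humidity.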
NPR1 antag – human Npr1 receptor antagonism | HEK293 hNpr1 GloSensor cGMP, ANP-stimulated luminescence | AID 1347048 | actives 1.6% (n = 76,000) | Potency, µM (highest dose often 46.3 µM), without a hit: at the highest dose activity change, negative = inhibition, usual class: inhibitors | P16066; calls by dose curve; note: nearly all actives have a fitted effect of over 60% in size
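HEK293 cells stably expressing human Npr1 and cGMP GloSensor pGS-40F, loaded 2 h with 2% GloSensor reagent, given compound 30 min at room temperature. Luminescence read before and 20 min after 0.1 nM hNppA.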
GPT2 inhibitor – blocks human glutamate pyruvate transaminase 2 | actives 0.25% (n = 100,000) | AID 1671188 | Recombinant GPT2, coupled pyruvate oxidase/HRP Amplex Red fluorescence | Potency, µM (titrated, usually from 57.7 µM), without a hit: at the top dose activity change, negative = inhibition, hits mostly inhibitors; note: nearly all actives have a fitted effect of over 60% in size
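Fluorescence read-out: pyruvate from GPT2 turnover coupled to pyruvate oxidase, HRP and Amplex Red (0.2mM ThPP, 0.2U/mL PO and HRP, 50uM Amplex final). Substrates 250uM a-KG, 2mM L-alanine; enzyme 10ng/uL; 30 min RT.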
Starred values were filed as active, the others as inactive; i = inactive; ? = inconclusive; / = no result shown; ! = a repeat was not active; [ ] = remark or other dose. Unless noted, calls come from the whole dose curve; as a rule, active = well fitted curve in the direction sought with a large enough effect; inconclusive = small, poorly fitted or top-dose-only effect, or another doubt; inactive = no such curve, though single readings can be large; an effect the other way counts as inactive or inconclusive. % is set by controls: 0 for no effect and ±100 for the full control effect; potency is the fitted concentration of half-maximal effect.

SMILES	Luciferase inh	3T3 cytotox	HEK293 tox	NPR1 antag	GPT2 inhibitor
O=C(c1ccccc1)N1CCC(n2cc(-c3nc(-c4ccccc4)no3)nn2)C1 (centres undefined)	?	?	?	12.6µM*	i
Cc1cc(C2CC(C(=O)NCCc3ccccc3)CN(C(=O)C3CC3)C2)ccc1F (centres undefined)	i	31.6µM*	?	-14.9%	i
CC(=O)Oc1c(-c2ccc(NC(=O)c3ccco3)cc2)c(-c2cccc(F)c2)nn1-c1ccc(C)cc1	i	?	?	-15.2%	28.2µM*
Cc1noc([C@@H]2CN(Cc3ccc(OC(C)C)cc3)C[C@H]2CO)n1	i	-6.8%	?	-9.8%	?
Cc1ccsc1CN1CCCCC12Cc1ccccc1CNC2=O (centres undefined)	/	?	31.6µM*	/	i
C[S+](=O)([O-])N1CCC(c2nnc3n2C(C(=O)NCc2ccccc2Cl)CC3)CC1 (centres undefined)	/	-12.4%[138 µM]	-1.2%[172 µM]	/	i
O=C1NC2(CCN(CC3CC3)CC2)Oc2ccccc21	i	-9.4%[138 µM]	-19.2%[172 µM]	27.6%[70.6 µM]	i
Cc1cn2nc(C(=O)N3CCC(NC(=O)COc4ccccc4)CC3)cc2c(=O)[nH]1	i	-27.5%	1.3%	20.0%	i
COc1ccc(CC(=O)NC2CCCc3c2[nH]c2ccccc32)cc1OC (centres undefined)	i	?	35.5µM*	?	i
O=C1Nc2ccccc2CN(C/C=C/c2ccccc2)C12CCNC2 (centres undefined)	/	25.1µM*	?	/	3.3%
COC1CN(c2ccc(C)cc2)C12CCN(C(=O)Cc1ccccc1)CC2 (centres undefined)	i	?	?	-0.4%	-5.6%
O=C(c1ccoc1)N1CCC(c2noc(COc3ccc(F)cc3)n2)CC1	/	?	?	/	i
Cc1ccc(-c2cccc(CN3CCCC(NC(=O)C4CCCC4)C3)c2)cc1Cl (centres undefined)	/	-14.6%	-9.4%	/	i
COc1ccc(Cn2ccn3nc4c(c3c2=O)CCCC4)cc1F	i	?	39.8µM*	2.0%	i
Cc1c(F)cccc1NC(=O)N1CCCC(Cn2c(C)nc3cccnc32)C1 (centres undefined)	i	?	?	-12.6%	i
Cc1ccc(NC(=O)C2CCN(C(=O)c3ncn4c3COC(c3ccc(F)cc3)C4)CC2)c(Cl)c1 (centres undefined)	25.1µM*	0.3%	0.3%	-24.5%	-21.8%
COc1ccc(C(=O)N2CCC(n3cc(-c4nc(-c5ccccc5)no4)nn3)C2)cc1 (centres undefined)	?	?	?	?	-0.5%
CC(C)C(=O)N1CCc2c(n(Cc3ccccc3)n(-c3ccccc3)c2=O)C1	i	22.4µM*	3.7%[172 µM]	-3.0%[70.6 µM]	-11.8%[88.5 µM]
CNC(=O)N1CCC(C2CCN(C(=O)CCCc3ccccc3)C2)CC1 (centres undefined)	25.1µM*	-9.0%	-0.3%	-20.8%	-18.0%
Cc1ccc(NC(=O)N2CCC[C@H]2c2nc(-c3ccc(F)cc3)n[nH]2)cc1C	/	28.2µM*	?	/	i
COc1ccc(F)cc1-c1cccc(C(=O)NCCNC(=O)C2CC2)c1	/	?	?	/	0.6%
COc1ccc(C(=O)N2CCC3(CC2)C(=NC2CCCCC2)NC(=O)N3c2cccc(OC)c2)cc1	/	28.2µM*	1.6%	/	?
CCc1ccc([S+](=O)([O-])c2nnn3c2nc(NCc2ccncc2)c2ccccc23)cc1	/	?	?	/	i
c1ccc(N2CCN(c3cc4c(cn3)CN(Cc3ccncc3)CCN4)CC2)nc1	i	-26.9%[138 µM]	79.4µM*	?	4.9%[88.5 µM]
Cc1ccccc1CNC[C@H]1Cn2c(-c3ccccc3)cnc2CO1	i	?	112µM*	-4.9%[70.6 µM]	4.5%[88.5 µM]
SMILES	Luciferase inh	3T3 cytotox	HEK293 tox	NPR1 antag	GPT2 inhibitor
O=C(NCC1CCCCC1)C1CCc2nc(N3CCN(C(=O)C4CCC4)CC3)sc2C1 (centres undefined)	i	-10.8%	-38.4%	7.6%	i
O=C(NC1CCCCC1)N1CCCC1c1noc(COc2ccc(F)cc2)n1 (centres undefined)	i	-26.4%	?	0.4%	0.7%
Cc1ccc(C(=O)Nc2ccc3c(N4CCOCC4)ncnc3c2)cc1C	?	?	?	-14.5%	?
CCN1C(=O)Cc2cc(C(=O)NCc3ccc(OC)cc3)ccc21	i	-34.3%	-9.3%	-4.0%	-24.1%
Cn1ccc2c(C(=O)NCc3cccnc3)nc(-c3cccnc3)cc21	i	25.1µM*	-25.5%[172 µM]	-12.0%[70.6 µM]	2.4%[88.5 µM]
O=C(NC1CCN(C(=O)c2ccc(-c3cccs3)cc2)CC1)c1ccncc1	/	?	?	/	i
COc1cccc(-c2ccc(C(=O)N3CCC(C(=O)NC4CCCC4)CC3)cc2)c1	/	?	?	/	i
Cc1ccccc1CNC[C@H]1Cn2cc(-c3ccccc3)nc2CO1	i	?	100µM*	4.4%[70.6 µM]	-2.6%[88.5 µM]
C=CCN(C)C(=O)[C@@H](C)C1CC[C@@]2(C)Cc3sc(NCCCC)nc3[C@@H](C)[C@@H]2[C@H]1O (some centres undefined)	?	35.5µM*	?	-12.6%[70.6 µM]	?
CNC(=O)c1cc(C2CC2)nc2c1c(C1CCCN1C(=O)Nc1ccc(Cl)cc1)nn2C (centres undefined)	/	3.9%	-1.5%	/	/
O=C(Nc1nc2c(s1)CCCC2)C1CC(=O)N(c2n[nH]c3ccccc23)C1 (centres undefined)	i	-23.8%	?	-17.3%	i
CCCc1noc(-c2cn(C3CCN(C(=O)c4cc(F)cc(F)c4)CC3)nn2)n1	i	-24.6%	?	-6.0%	i
COc1cccc(-c2ccc(CN3C4CCC3CN(C(=O)Nc3ccccc3F)C4)cc2)c1	?	35.5µM*!	39.8µM*!	-21.9%	3.4%
COc1cccc(C(=O)N2CCC(N3C[C@H](O)C[C@H]3C(=O)NCc3cc(F)cc(F)c3)CC2)c1	i	-12.3%	-29.3%	-4.4%	4.8%
CCS(=O)(=O)Nc1ccc(C2(C(=O)Nc3cccc(F)c3C)CCCCC2)cc1	i	?	39.8µM*	-7.8%	-48.1%

Screens as filed in PubChem.
